Experimental data as given in PubChem BioAssay (NCATS).
Values joined by “and” are separate entries in the source; they are usually repeats but may differ in a detail not shown here. Equal values may be shown once. Records with an inconclusive call do not appear. Active and inactive are the calls of the source. Calls come from the whole dose curve; as a rule, active = well fitted inhibition curve with a large enough effect; inconclusive = small, poorly fitted or top-dose-only effect; inactive = flat fitted curve, though single readings scatter.
% is set by controls: 0 for no effect and ±100 for the full control effect; potency is the fitted concentration of half-maximal effect.

Each compound was assayed on KB-3-1 (assay: Cytotoxic Profiling of Annotated Libraries Using Quantitative High-Throughput Screening (AID 1296008; note: nearly all actives have a fitted effect of over 60% in size)). Details: Five cell lines viability, CellTiter-Glo ATP luminescence, 48-72 h; max response: hits give low values.
Excerpt: Cell-based phenotypic screening is a commonly used approach to discover biological pathways, novel drug targets, chemical probes and high-quality hit-to-lead molecules. Many hits identified from high-throughput screening campaign are ruled out through a series of follow-up potency, selectivity/specificity, and cytotoxicity assays. Prioritization of molecules with little or no cytotoxicity for a more in-depth downstream evaluation influence the future direction of projects, so cytotoxicity profiling of the screening libraries at early stage is essential for increasing the likelihood of candidate success. […] For the annotated library, we also examined the primary targets and mechanistic pathways regularly associated with cell death. To our knowledge, this is the first study to use high-throughput screening to profile large libraries for cytotoxicity assessment in both normal and cancer cell lines. In summary, the results generated here constitutes a valuable resource for the scientific community and provides insight on identifying cytotoxic compounds with particular mechanisms of action, and prioritizing compounds with suitable cytotoxicity profile for further evaluation.
A pintool (Kalypsys) was used to transfer 23 nL of compound solution to the 1536-well assay plates. After 48 or 72 hr incubation at 37 degree Celsius, 5% CO2 and 95% humidity, 2.5 uL of CellTiter-Glo (Promega) was dispensed into each well using a dispenser (Aspect Automation, St. Paul, MN) with solenoid valves (Lee Valves, Westbrook CT). Plates were left at room temperature for 10 min before imaging the ATP-coupled luminescence using a ViewLux microplate imager (PerkinElmer, Waltham, MA).
With `C=C1C[C@H]2[C@@H]3C=C(C)C4=CC(=O)CC[C@]4(C)[C@H]3CC[C@]2(C)[C@@]1(OC(C)=O)C(C)=O` the max response was 17.3% (inactive). With `CC(C)COC(=O)OCN1C(=O)CN(CCN2CC(=O)N(COC(=O)OCC(C)C)C(=O)C2)CC1=O` the max response was 6.86% (inactive). For `CN(C)CC/C=C1/c2ccccc2COc2ccc(CC(=O)O)cc21`, the max response was -7.2% (inactive). With `Cc1ccc(O)c2ncccc12` the max response was -5.97% (inactive). In the case of `OC[C@H]1O[C@H](O[C@]2(CCl)O[C@H](CCl)[C@@H](O)[C@@H]2O)[C@H](O)[C@@H](O)[C@H]1Cl`, the outcome is reported as “inactive”. In the case of `O=C1OC2(c3ccc(O)cc3Oc3cc(O)ccc32)c2ccccc21`, the max response is reported as -10.5% (inactive). For `COc1cc2c(cc1OC)C(C(C(=O)N(CCc1ccc(OC)c(OC)c1OC)CCc1ccc(OC)c(OC)c1OC)c1ccccc1)=NCC2` (stereo not given), the max response was 28% (inactive). For `Oc1c(I)cc(I)c2cccnc12`, the max response was -18.8% (inactive). In the case of `CC(C)COC(=O)c1ccc(N)cc1`, the max response is reported as 12.1% (inactive). `C[C@@H]1CN(CCCn2c3ccccc3c3ccccc32)C[C@H](C)N1` was tested, and the max response was 0.54% (inactive). `OCc1ccccc1O` was tested, and the max response was -3.85% (inactive). In the case of `NC[C@H]1O[C@H](O[C@H]2[C@H](O[C@@H]3O[C@H](CO)[C@@H](O)[C@H]3O)C(O)[C@H](N)C[C@@H]2N)[C@H](N)[C@@H](O)[C@@H]1O` (stereo not given in full), the max response is reported as -2.19% (inactive). `COc1cc(N)c(Cl)cc1C(=O)NC1CCN(CCCOc2ccc(F)cc2)CC1OC` (stereo not given) was tested, and the max response was 6.35% (inactive). `CCC(=O)c1c(O)cc(O)cc1O` was tested, and the max response was -16.9% (inactive). For `C[C@@H](CN(C)C)CN1c2ccccc2Sc2ccccc21`, the max response was -9.85% (inactive). With `CC[C@H](C)C(=O)O[C@H]1CCC=C2C=C[C@H](C)[C@H](CC[C@@H]3C[C@@H](O)CC(=O)O3)[C@H]21` the max response was 3.96% (inactive). In the case of `COc1ccc(C2C(=O)c3ccccc3C2=O)cc1`, the max response is reported as 1.39% (inactive). In the case of `CC(=O)O[C@]1(C(C)=O)CC[C@H]2[C@@H]3C[C@H](C)C4=CC(=O)CC[C@]4(C)[C@H]3CC[C@@]21C`, the max response is reported as 9.44% (inactive) and the outcome is reported as “inactive”. With `CCCCCCCCCCCCCCCC[N+](C)(C)CCN(Cc1ccc(OC)cc1)c1ncccn1` the max response was -4.99% (inactive). `Cc1ccccc1C(=O)Nc1ccc(C(=O)N2CCCC(N(C)C)c3ccccc32)cc1` (stereo not given) was tested, and the Potency was 7.31 µM (active). `CNCC[C@@H](Oc1ccccc1C)c1ccccc1` was tested, and the max response was -7.4% (inactive). In the case of `COc1cc(OC)cc(OC)c1`, the max response is reported as -2.29% (inactive). With `COC(=O)[C@H]1[C@H]2C[C@H]3c4[nH]c5ccccc5c4CCN3C[C@H]2CC[C@@H]1O` the max response was -10.9% (inactive). In the case of `CCCCCCC[N+](CC)(CC)CCCCc1ccc(Cl)cc1`, the max response is reported as -16.1% (inactive). In the case of `COc1cc(/C=C/C(=O)O[C@H]2CC[C@]34C[C@]35CC[C@]3(C)[C@@H]([C@H](C)CCC=C(C)C)CC[C@@]3(C)[C@@H]5CC[C@H]4C2(C)C)ccc1O`, the max response is reported as 0.76% (inactive) and -6.22% (inactive). In the case of `CC1(C)OC[C@@H](COC(=O)CCc2ccc(OC[C@@H](O)CNCCNC(=O)N3CCOCC3)cc2)O1`, the max response is reported as -12.4% (inactive) and -13.1% (inactive). In the case of `CC(=O)OCC(=O)[C@@]1(O)[C@H](C)C[C@H]2[C@@H]3CCC4=CC(=O)C=C[C@]4(C)[C@@]3(F)[C@@H](O)C[C@@]21C`, the max response is reported as 31.1% (inactive) and 2.64% (inactive) and the outcome is reported as “inactive”. In the case of `C1CCc2nnnn2CC1`, the max response is reported as 18.9% (inactive). With `O=C(N/N=C/c1ccccc1O)c1ccncc1` the max response was 8.17% (inactive). `C[C@]12C=CC(=O)C=C1[C@@H](F)C[C@@H]1[C@@H]2[C@@H](O)C[C@@]2(C)[C@H]1CC[C@]2(O)C(=O)CO` was tested, and the max response was 8% (inactive) and -2.32% (inactive). With `C[C@@H]1C[C@H]2[C@@H]3CCC4=CC(=O)C=C[C@]4(C)[C@@]3(F)[C@@H](O)C[C@]2(C)[C@H]1C(=O)CO` the max response was 11.3% (inactive). For `C#C[C@]1(O)CC[C@H]2[C@@H]3CCc4cc(OC5CCCC5)ccc4[C@H]3CC[C@@]21C`, the max response was -14.7% (inactive). With `COC(=O)CCc1ccc(OCC(O)CNC(C)C)cc1` (stereo not given) the max response was 4.51% (inactive) and -9.53% (inactive). `COc1c2occc2c(OC)c2c(=O)cc(C)oc12` was tested, and the max response was 9.91% (inactive). In the case of `C=CCc1ccc(O)c(OC)c1`, the max response is reported as 3.55% (inactive). With `COc1cc2c(cc1OC)[C@@H]1CC(=O)[C@@H](CC(C)C)CN1CC2` the max response was 20.8% (inactive). `CCCN1CCCC[C@H]1C(=O)Nc1c(C)cccc1C` was tested, and the max response was -10% (inactive). For `Cc1ccc(Nc2c(F)cccc2Cl)c(CC(=O)O)c1`, the max response was -12.9% (inactive) and 2.03% (inactive).
